PNC assembly inh = perinucleolar compartment assembly inhibition | PC3M PTB-GFP, PNC prevalence imaging, 16 h; hits give low values | activity change (PNC), negative = inhibition, % at 10 µM | hit rate 3.1% among 140,000 | AID 2417;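 active = readout at or below -70, meaning at least 70% loss of cells showing the perinucleolar compartment, a nuclear body marking cancer cells; inconclusive = readout between -30 and a set limit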;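 note: plate controls were DMSO wells for no effect and camptothecin positive control wells for full effect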
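Compounds are pinned in duplicate onto adhered PC3M cells stably expressing GFP-tagged PTB and incubated 16 h at 37 C. Cells are then fixed, nuclei stained with Hoechst, and PNC-positive cells counted.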
LMNA splice mod = modulators of lamin A splicing | hit rate 0.01% among 200,000 | HeLa LMNA splicing GFP/RFP minigene ratio, 48 h | AID 1487 | Potency, µM (titrated, usually from 46.1 µM), for inactives: top-dose ratio change, negative = inhibition, usual class: inhibitors; active = well fitted inhibition curve with a large enough effect in the signal ratio, with a control signal flat, not every such curve was filed as active; inconclusive = small, poorly fitted or top-dose-only effect, or effect the other way, or a change in a side signal; the % refers to the signal ratio; note: potency is the fitted concentration of half-maximal effect
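Read-out is the ratio of GFP to DsRed2 object intensity, acquired by 488 nm laser-scanning cytometry on HeLa lamin A-EGFP minigene reporter cells. Compound incubation 48 hrs at 37 °C in Opti-MEM with 2% FBS; DMSO 0.5% final.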
ALDH1A1 block = inhibitors of human aldehyde dehydrogenase 1A1; hit rate 7.3% among 220,000; P00352; AID 1030; Purified ALDH1A1, NADH fluorescence, propionaldehyde substrate; Potency, µM (titrated, usually from 75.3 µM), for the others: at the highest dose activity, negative = inhibition, usual class: inhibitors;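 note: potency is the fitted concentration of half-maximal effect; plate controls were no enzyme wells and a reference inhibitor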
Target sequence (P00352 whole entry, looked up): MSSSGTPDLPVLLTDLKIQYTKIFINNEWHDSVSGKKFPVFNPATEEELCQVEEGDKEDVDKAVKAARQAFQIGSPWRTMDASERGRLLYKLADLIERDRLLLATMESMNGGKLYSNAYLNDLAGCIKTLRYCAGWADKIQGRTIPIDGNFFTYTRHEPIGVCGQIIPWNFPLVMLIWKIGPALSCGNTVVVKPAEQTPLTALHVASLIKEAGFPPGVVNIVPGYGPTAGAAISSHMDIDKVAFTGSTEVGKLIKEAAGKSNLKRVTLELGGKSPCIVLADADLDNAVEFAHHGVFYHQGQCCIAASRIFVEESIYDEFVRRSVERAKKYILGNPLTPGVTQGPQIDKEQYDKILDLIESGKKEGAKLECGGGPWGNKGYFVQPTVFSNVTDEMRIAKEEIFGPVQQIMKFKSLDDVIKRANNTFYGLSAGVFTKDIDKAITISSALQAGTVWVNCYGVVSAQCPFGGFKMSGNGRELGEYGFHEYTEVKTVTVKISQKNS
12-hLO inh = inhibitors of human 12-lipoxygenase (ALOX12); P18054; purified 12-hLO, xylenol orange hydroperoxide absorbance; Potency, µM (highest dose often 57.1 µM), without a hit: at the top dose activity change, negative = inhibition, usual class: inhibitors; hit rate 0.12% among 150,000; AID 1452; active = well fitted inhibition curve with a large enough effect; inconclusive = small, poorly fitted or top-dose-only effect; note: potency is the fitted concentration of half-maximal effect; nearly all actives have a fitted effect of over 55% in size
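Xylenol orange chromogenic assay: hydroperoxide from 12hLO oxidises Fe(II), giving red-shifted Fe(III)-XO absorbance. Conditions: 150 nM enzyme, 40 uM arachidonic acid, 25 mM Hepes pH 7.0, 0.01% Triton X-100, 30 min, room temperature.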
HPGD inh = blocks human HPGD enzyme activity | AID 894 | purified HPGD, NADH fluorescence kinetic, PGE2 substrate | P15428 | Potency, µM, for the others: at the highest dose activity change, negative = inhibition, actives largely listed as inhibitors | hit rate 4.3% among 150,000; note: potency is the fitted concentration of half-maximal effect
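NADH formation kinetics: reaction with 30 uM PGE2 and 1 mM NAD+ (final), 20 nM enzyme, Tris-HCl pH 8 with Tween 20, after 15 min compound preincubation at room temperature. Fluorescence change, last versus first of five reads.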
* = called active by the depositor; ? = inconclusive; / = no result given; ! = not active in a repeat; [ ] = dose if it differs, or a comment. The list is not random: actives were taken first. Their share in the collection is about 10%. Unless noted, calls come from the whole dose curve; as a rule, active = well fitted inhibition curve with a large enough effect (not every such curve was filed as active); inconclusive = small, poorly fitted or top-dose-only effect, or another doubt; inactive = no such curve, though single readings can be large or run the other way. Unless noted, % is set by controls: 0 for no effect and ±100 for the full control effect.

SMILES	PNC assembly inh	LMNA splice mod	ALDH1A1 block	12-hLO inh	HPGD inh
Cc1cc(C)nc(SCc2nnc(SCC(=O)Nc3nc(-c4ccccc4)cs3)n2C)n1	-12	-4%	-10%	1%	-23%
COc1cc2c(cc1OC)CN(C(=O)C(C)(C)C)CC2	-106*	16%	5%	3%	-17%
c1ccc2[nH]c3cc4ncnc4cc3nc2c1	-81*	0%	-7%	-3%	-12%
O=C1C=CC(=O)N1c1ccc(OC(F)F)cc1	-9	?	0.71µM*	-23%	7.1µM*
O=c1c(Cl)c(Cl)cnn1Cc1nnc(-c2ccccc2Br)o1	/	/	3.5µM*	/	/
COc1ccc(NC(=O)C/C(C)=N/NC(=O)C(=O)NC(C)C)c(OC)c1	/	/	3%	/	/
Cc1c(C(=O)NCc2ccc3c(c2)OCO3)oc2ccc(S(=O)(=O)N3CCC(C)CC3)cc12	-100*	?	-7%	-5%	-27%
CCN(C(=O)c1cc2ccccc2oc1=O)c1cccc(C)c1	?	3%	14µM*	14%	?
O=C(NCc1ccco1)c1cccc(NS(=O)(=O)c2cccc(F)c2)c1	?	-8%	?	-1%	0%
COCCOC(=O)C1=C(C)OC(N)=C(C#N)C1c1ccc2c(c1)OCO2 (configuration not stated)	29	8%	13µM*	-23%	32µM*
O=C(CN1CCN(S(=O)(=O)c2ccccc2F)CC1)Nc1ccccc1C(=O)c1ccccc1	/	-7%[46 µM]	2.8µM*	/	/
CN(C)C(=O)c1ccc(NC(=O)c2cccnc2)cc1	1	-6%	-1%	-4%	32µM*
O=C(c1nn(Cc2ccccc2)c(=O)c2ccccc12)N1CCc2ccccc2C1	26	?	0.89µM*	-9%	-6%
Cc1cc(Cl)ccc1OCC(=O)Nc1nc(N)nc(N)n1	/	/	15%[13.5 µM]	-8%[11.4 µM]	-7%
CC(=O)Nc1cccc(C(=O)/C=C/c2ccc(C)cc2)c1	?	?	-2%	0%	-6%
COC(=O)CSc1nnc(-c2ccco2)n1Cc1ccco1	3	2%	14µM*	-3%	-20%
CCOC(=O)c1c(-c2ccc(OC)cc2)csc1NC(=O)C1CCCO1 (configuration not stated)	/	-2%[46 µM]	8.9µM*	/	/
CC(C)c1ccc(CNc2nc(-c3ccco3)nn2S(=O)(=O)c2ccc(F)cc2)cc1	/	22%[46 µM]	/	/	/
CC1CCC(C(C)C)C(=O)C1 (configuration not stated)	/	?	-6%	-2%	-7%
CC1CCCC(NC(=O)COC(=O)Cc2ccc(Br)cc2)C1C (configuration not stated)	/	?	7%	/	/
O=C(O)c1cc(NN=Nc2cccc([N+](=O)[O-])c2)cc([N+](=O)[O-])c1	/	/	20µM*	/	/
CC(C)CC(=O)N1CCN(S(=O)(=O)c2ccc(Cl)cc2)CC1	/	17%[46 µM]	6%	/	/
Cc1nc(N)sc1C(=O)NN	/	/	25µM*	/	/
COC(=O)C1=C(C)Nc2nnnn2C1c1ccco1 (configuration not stated)	-3	16%	10µM*	-3%	?
CCC(C)C(=O)NCCc1ccc(S(N)(=O)=O)cc1 (configuration not stated)	34	-1%	11%	1%	-5%
SMILES	PNC assembly inh	LMNA splice mod	ALDH1A1 block	12-hLO inh	HPGD inh
COc1cc(C=O)ccc1OS(=O)(=O)c1ccccc1[N+](=O)[O-]	22	-11%	8.9µM*	-4%	18µM*
O=C(COC(=O)/C=C/c1cccc(Br)c1)NCCC1=CCCCC1	49	-1%	-2%	-2%	-16%
CC(C)Cn1c(-c2csc3ccccc23)n[nH]c1=S	?	?	?	-9%	?
NC(=O)c1ncn(C2OC(CO)C(O)C2O)c1N (configuration not stated)	/	?	0%	-2%	-14%
COc1ccc(O[C@H]2C=C[C@@H](c3ccccc3)O[C@H]2COC(=O)CC/C(C)=N\OC[C@@H](O)[C@H]2O[C@H]3OC(C)(C)O[C@H]3[C@@H]2O)cc1	/	/	8%[13.5 µM]	/	/
COc1cccc(Cn2c(=O)c(-c3cccs3)nc3cnc(OC)nc32)c1	/	-1%	?	/	/
O=C(O)c1cc(-c2ccco2)nc2ccc(Br)cc12	?	?	4µM*!	-7%	?
COc1cccc(NC(=O)CCNS(=O)(=O)c2ccc3c(c2)CCCC(=O)N3)c1	/	-2%[46 µM]	/	/	/
O=C(NCc1ccc2c(c1)CCN2C(=O)c1ccccc1)c1ccco1	/	0%[46 µM]	/	/	/
CN(C(=O)CSc1nc2ccccc2n1CC(=O)NCc1ccc(F)cc1)c1ccc(F)cc1	/	5%[46 µM]	/	/	/
NC(=O)COC(=O)c1cccnc1Nc1ccccc1F	/	/	11µM*	/	/
Cn1cc(-c2cc3n(n2)CCC(=O)N3CC(=O)NCc2ccc(Cl)cc2)c2ccccc21	/	-11%[46 µM]	/	/	/
Cc1cccc(CC2C(=O)Nc3ccccc32)c1 (configuration not stated)	/	7%[46 µM]	/	/	/
COCC(=O)Nc1ccc(C)c(Cl)c1	-7	-6%	-4%	1%	14µM*
CC1=C/C(=N/O)C([C@H]2C=C(C)CC(C)(C)[C@@H]2O)C(C)(C)C1 (some centres not stated)	/	/	7%[13.5 µM]	2%[11.4 µM]	-5%
CN=c1scc(C)n1/N=C/c1cc(Br)c(O)c(OC)c1	/	-16%[46 µM]	?	/	/
CC(C)(C)c1ccc(S(=O)(=O)Nc2ccccn2)cc1	/	-9%[46 µM]	32µM*	/	/
CCOC(=O)c1ccc(NC(=S)N(CCCN2CCCC2)Cc2cccs2)cc1	/	-18%[46 µM]	5%	/	/
Cn1c(=O)c(C(=O)COC(=O)c2cc(C(F)(F)F)nc3c(C(F)(F)F)cccc23)c(N)n(CC2CC2)c1=O	45	-6%	8%	-3%	-3%
C/C(=N/Nc1ccc(C(=O)O)cc1)c1ccc(O)c(O)c1O	35	1%	?	6%	25µM*
CCCNC(=O)CSc1nc(-c2cccs2)cc(C(F)(F)F)n1	-26	9%	-13%	3%	?
Cc1cccn2c1nc(=S)n2C(=O)c1ccco1	27	-8%	-10%	1%	?
CC(C)Oc1ccc(C(=O)NC(=S)Nc2ccc(CN3CCOCC3)cc2)cc1	23	-6%	7.1µM*	1%	-11%
CCCOc1cccc(C(=O)NC(=S)Nc2ccc(N3CCN(C)CC3)cc2)c1	/	-6%[46 µM]	?	/	/
CC(=O)c1ccc(OCCCC(=O)n2nnc3ccccc32)cc1	-2	1%	10%	2%	20µM*
CCc1nnc(SCc2ccc(OC)c(Br)c2)n1N	19	7%	28µM*	0%	-24%
COc1ccccc1NC(=S)NCc1cccnc1	?	?	-8%	5%	-14%

High-throughput results as filed in PubChem BioAssay.
